# This is part of a sample that, as a whole, favours compounds with a hit. Of some 79,000 tested, about 15% had one in any assay. A number with no mark means an inactive call. Active and inactive are the calls of the source. Rule as the data show it: active = growth inhibition above about 70%; inactive = the rest.
# What was measured:
# [1] = NCI Yeast Anticancer Drug Screen. Data for the rad50 strain (AID 155);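 also: 0% = growth of vehicle-only cultures of the same strain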; conditions: S. cerevisiae rad50 strain growth inhibition, stronger effect = higher value
# Outline: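 Growth of the mutant yeast was measured after compound exposure and referenced to vehicle-treated cultures.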
# [2] = NCI Yeast Anticancer Drug Screen. Data for the mec2-1 strain (AID 157); conditions: S. cerevisiae mec2-1 strain, stronger effect = higher value
# Outline: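 Vehicle-treated cultures served as reference for growth inhibition of compound-exposed mec2-1 yeast.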
# [3] = NCI Yeast Anticancer Drug Screen. Data for the sgs1 mgt1 strain (AID 161);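 also: 0% = growth of cultures given vehicle only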; conditions: S. cerevisiae sgs1 mgt1 strain, stronger effect = higher value
# Outline: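 Genetically altered yeast, compound exposure, growth inhibition relative to vehicle.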
# [4] = NCI Yeast Anticancer Drug Screen. Data for the cln2 rad14 strain (AID 165);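 also: 0% = growth equal to vehicle treated cultures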; conditions: S. cerevisiae cln2 rad14 strain, stronger effect = higher value
# Outline: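 Each compound was tested on cln2 rad14 yeast. Inhibition of growth was calculated against vehicle-exposed controls.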
# [5] = NCI Yeast Anticancer Drug Screen. Data for the bub3 strain (AID 167); conditions: S. cerevisiae bub3 mutant strain, stronger effect = higher value
# Outline: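 Whole-cell yeast assay. The mutant strain was incubated with compounds, and growth inhibition was determined by comparison with vehicle-treated cells.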
# [6] = NCI Yeast Anticancer Drug Screen. Data for the mlh1 rad18 strain (AID 175); conditions: S. cerevisiae mlh1 rad18 strain growth inhibition, stronger effect = higher value
# Outline: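 Vehicle-treated cultures served as the reference for growth inhibition in a yeast strain carrying DNA damage repair alterations exposed to each compound.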
# [7] = at 5.0 µM (retest, dose inferred, filed as 0.5)
# [8] = at 50.0 µM (retest, dose inferred, filed as 5.0)
Compound,"growth inhibition [1, 7] [%]","growth inhibition [1, 8]",growth inhibition ([1]; at 50.0 µM),"growth inhibition [2, 7] [%]","growth inhibition [2, 8]",growth inhibition ([2]; at 50.0 µM),"growth inhibition [3, 7] [%]","growth inhibition [3, 8]",growth inhibition ([3]; at 50.0 µM),"growth inhibition [4, 7] [%]","growth inhibition [4, 8]",growth inhibition ([4]; at 50.0 µM),"growth inhibition [5, 7] [%]","growth inhibition [5, 8]",growth inhibition ([5]; at 50.0 µM),"growth inhibition [6, 7] [%]","growth inhibition [6, 8]",growth inhibition ([6]; at 50.0 µM)
O=C(Nc1cccc(Br)c1)Oc1ccc(Cl)c2cccnc12,38,98% (active),89% (active),4,99% (active),91.1% (active),7,99% (active),91.7% (active),4,97% (active),89% (active),-7,98% (active),89.9% (active),16,98% (active),90.8% (active)
COc1ccc(NC(=O)CCC(=O)CC(=O)c2ccncc2)cc1,-9,3%,3.5%,4,-2%,-8.65%,2,-9%,-6.25%,-5,2%,41.2%,-2,1%,3.25%,-1,-5%,-14.6%
CCCCCc1ccc2cc(C(=O)O)[nH]c2c1,4,59%,96.7% (active),3,72% (active),95.6% (active),-4,59%,95% (active),-1,59%,97.8% (active),1,47%,97.2% (active),3,51%,98.2% (active)
Cc1ccc2c(c1)C1(C)C=C(CN3CCN(C)CC3)C(=O)CC1O2 (stereo not given),16,97% (active),99.6% (active),20,99% (active),99.7% (active),22,99% (active),99.8% (active),-4,99% (active),99.6% (active),-3,99% (active),99.7% (active),11,99% (active),99.5% (active)
COC(=O)c1cc(-c2ccccc2)[nH]c(=O)c1C#N,-8,-32%,44.5%,-18,-15%,5.25%,-5,-16%,75.8% (active),-36,-21%,22.6%,-24,-23%,-24.7%,0,-21%,52%

# — PubChem BioAssay (NCI)
